Measurements from PubChem BioAssay (Tox21).
Inconclusive results are not listed. Where a call stands in place of a potency, no number is given. Active and inactive are the calls of the source. Calls follow the shape of the dose curve; as a rule, active = well fitted cell-killing curve with a large enough effect in the repeat runs; inconclusive = weak or mixed curves; inactive = flat fitted curve, though single readings scatter.

Test: qHTS RealTime-Glo MT Cell Viability Assay in HepG2 cells - 8 hour (AID 1224873); also: nearly all actives have a fitted effect of over 55% in size
Settings: RealTime-Glo luminescence; series mostly up to 76.8 µM
From the text: National Center for Advancing Translational Sciences [NCATS]
NIH Chemical Genomics Center [NCGC]
U.S. Environmental Protection Agency [EPA]
National Institutes of Environmental Health Sciences [NIEHS]
National Toxicology Program [NTP]
U.S. Food and Drug Administration [FDA]
Measure of cell viability is critical in the cell-base assay. Analysis of cell viability is necessary for the characterization of cell responses to cytotoxic drugs and environmental stress. A RealTime-Glo MT Cell Viability Assay to monitor cell viability in real time of continues cell culture during 40 hours of compound treatment was used to screen Tox21 10K library compounds in HepG2 cells. The RealTime-Glo MT Cell Viability Assay is a nonlytic, homogeneous, bioluminescent method to measure cell viability in real time using a simple, plate-based method. The assay involves adding NanoLuc luciferase and a cell-permeant prosubstrate to cells in culture. Viable cells reduce the proprietary prosubstrate to generate a substrate for NanoLuc luciferase. This substrate diffuses from cells into the surrounding culture medium, where it is rapidly used by the NanoLuc Enzyme to produce a luminescent signal. The signal correlates with the number of viable cells, making the assay well suited for cytotoxicity studies.
Tox21 Assay Protocol Summary:
The mixture of HepG2 cell suspension and reagents were dispensed at 600cells/6 ul/well in 1536-well tissue culture treated black solid bottom plates using a Multidrop dispenser. After the assay plates were incubated at a 37 C/5% CO2 incubator for 5 hours, 23 nL of compounds dissolved in DMSO, positive and negative controls was transferred to the assay plate by a pintool work station. The plates were incubated at 37 C for 40 hours. The luminescence intensity were measured at 0h, 8h, 16h, 24h, 32h and 40h time points using ViewLux plate reader during compound treatment.
Potency is read from the fitted curve at half-maximal effect.

SMILES | Potency
CCCCN(CCCC)C(=O)N(CCCC)CCCC | inactive
Cc1cccc2c1cc1ccc3cccc4ccc2c1c34 | inactive
CCCCCCCC[P+](CCCCCCCC)(CCCCCCCC)CCCCCCCC | 17.3 µM (active)
CC(C)n1nc(-c2cc3cc(O)ccc3[nH]2)c2c(N)ncnc21 | inactive
CC(C)(C)C1CCC(CC2=C(O)c3ccccc3C(=O)C2=O)CC1 (stereo not given) | inactive
CC(C)C(C)(C)C(C)(C)C(C)(C)S | inactive
Clc1ccc(C(Cn2ccnc2)OCc2ccc(Sc3ccccc3)cc2)c(Cl)c1 (stereo not given) | inactive
Cc1cc2c(cc1C(F)(F)F)N(C(=O)Nc1ccc(Oc3cccnc3C)nc1)CC2 | inactive
O=C(Nc1ccc(Oc2ccc(Cl)cc2)c(Cl)c1)c1cc(I)cc(I)c1O | inactive
O=C1C=CC(=O)N1c1ccc(Cc2ccc(N3C(=O)C=CC3=O)cc2)cc1 | 12.3 µM (active)
CCc1cc(SCc2sc(-c3ccc(C(F)(F)F)cc3)nc2CN2CCN(c3ccc(OC)cc3)CC2)ccc1OCC(=O)O | inactive
CCC(C)Nc1ccc(NC(C)CC)cc1 (stereo not given) | 19.9 µM (active)
Cc1oc(-c2ccccc2)nc1CCC(=O)c1ccc(CC2SC(=O)NC2=O)cc1 (stereo not given) | inactive
O=C1C=CC(=O)N1 | 44.8 µM (active)
O=c1cc(-c2ccc(O)cc2)oc2cc(O)cc(O)c12 | inactive
CCC1OCC(COc2ccc(Oc3ccccc3)cc2)O1 (stereo not given) | inactive
CC(C)CCCCCCCCCCCCCCC(=O)O | inactive
CS(=O)(=O)CCNCc1ccc(-c2ccc3ncnc(Nc4ccc(OCc5cccc(F)c5)c(Cl)c4)c3c2)o1 | 23.9 µM (active)
CC(C)(C)C(=O)OCOC(=O)[C@@H]1N2C(=O)[C@@H](NC(=O)[C@H](N)c3ccccc3)[C@H]2SC1(C)C | inactive
CCCCC(CC)COC(=O)c1ccccc1C(=O)O (stereo not given) | inactive

SMILES | Potency
CCN(Cc1cccnc1)C(=O)c1cccc(Cl)c1[C@]1(C)C(=O)N(Cc2ccc(OC)cc2OC)c2ccc(Cl)cc21 | 20.4 µM (active)
Cc1cc(N)c(S(=O)(=O)O)cc1Cl | inactive
CO[Si](CCCNc1ccccc1)(OC)OC | inactive
CCCCCCCCn1sc(Cl)c(Cl)c1=O | 6.16 µM (active)
Cc1[nH]nc2c1N=C(c1ccccc1Cl)c1cc([N+](=O)[O-])ccc1N2 | inactive
O=C(O)c1ccc(Cl)c(Cl)c1 | inactive
CCCC1O[C@@H]2C[C@H]3[C@@H]4CCC5=CC(=O)C=C[C@]5(C)[C@H]4[C@@H](O)C[C@]3(C)[C@]2(C(=O)CO)O1 (stereo not given in full) | inactive
C/C=C(\C)C(=O)OCc1ccccc1 | inactive
CCOc1ccc2nc3cc(N)ccc3c(N)c2c1 | inactive
COC(=O)C1=C(C)NC(C)=C(C(=O)OCC(C)C)C1c1ccccc1[N+](=O)[O-] (stereo not given) | 43.6 µM (active)
CCCCCCCCCCn1cc[n+](CCCCCCCCCC)c1C | 49 µM (active)
O=c1[nH]cnc2nc[nH]c12 | inactive
CCCCCCCC/C=C/CCCCCCCC1=NCCN1CCO | 43.6 µM (active)
CCC(CN)=C(c1ccccc1)c1ccccc1 | inactive
Nc1ccc2c3c(cccc13)-c1ccccc1-2 | inactive
Cc1cc(O)c2ccccc2c1O | 10.7 µM (active)
O=S1(=O)CC(Cl)(Cl)C(Cl)(Cl)C1 | 8.71 µM (active)
Clc1ccc2n[nH]nc2c1 | inactive
CC[C@H]1O[C@]2(CC[C@@H]1C)C[C@@H]1C[C@@H](C/C=C(\C)C[C@@H](C)/C=C/C=C3\CO[C@@H]4[C@H](O)C(C)=C[C@@H](C(=O)O1)[C@]34O)O2 | 48.5 µM (active)
OC1(c2ccc(Cl)c(C(F)(F)F)c2)CCN(CCCC(c2ccc(F)cc2)c2ccc(F)cc2)CC1 | 21.3 µM (active)
